# The supplement of paper PMC3842684
# Key:
# [1] = tested on: P. falciparum NF54-pfs16-GFP early (I-III) stage gametocytes; experiment: relative % inhibition of viable gametocyte number; higher = more gametocytocidal; conditions: stage: early (I-III) gametocyte, incubation 72 h
# Summary of the method: (§1)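 Magnet-isolated NF54 pfs16-GFP gametocytes at early (I/IIa, day 2) or late (day 8) stage were exposed to compound at 5 or 0.5 µM for 72 h at 37°C, 5% CO2, 5% O2, at 10% parasitaemia and 0.1% haematocrit. Elongated GFP objects with MitoTracker Red signal above cut-off were counted as viable by confocal imaging. Relative inhibition was normalised to in-plate vehicle and positive-control wells.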
# [2] = tested on: P. falciparum NF54-pfs16-GFP late (IV-V) stage gametocytes; experiment: as above; conditions: stage: late (IV-V) gametocyte, incubation 72 h
# Summary of the method: as §1
SMILES,relative % inhibition ([1]; 0.5 µM),relative % inhibition ([1]; 5 µM),relative % inhibition ([2]; 0.5 µM),relative % inhibition ([2]; 5 µM)
COc1cc(C(=O)Nc2ccc(-c3nc4ccccc4[nH]3)cc2)cc(OC)c1OC,22.1%,42.1%,20.5%,9.54%
CCOC(=O)C1=C(C)N=c2sc(=Cc3ccccc3O)c(=O)n2C1c1ccc(OC)c2ccccc12 (stereo not drawn),-2.21%,86.4%,65.8%,61.1%
COc1ccc(-c2nonc2NC(=O)c2cccc(Cl)c2)cc1OC,31.7%,-10.8%,-17.2%,-2.96%
CC(C)(C)C(=O)Nc1ccc(C(=O)Nc2cccc(-c3nc4ccccc4[nH]3)c2)cc1,7.02%,15.3%,3.45%,17.3%
CCOc1ccc(C=Cc2nc(=O)c3ccccc3o2)cc1,4.08%,22.2%,22.3%,21.6%
CCN(CC)CCNc1ncnc2c1[nH]c1ccc(Cl)cc12,14.5%,79.1%,2.71%,24.8%
CC(=O)Nc1nnc(SCc2c(C)cc(C(C)(C)C)cc2C)s1,13.5%,19.8%,-4.86%,60.7%
COCCNCC(O)Cn1c2ccc(Cl)cc2c2cc(Cl)ccc21 (stereo not drawn),5.62%,62.7%,52.3%,96.1%
Fc1ccc2[nH]c3c(NCCCN4CCOCC4)ncnc3c2c1,18.8%,97.3%,-16.8%,22.9%
CCOc1ccc(Nc2c3ccccc3nc3ccccc23)cc1,-20.8%,84%,8.64%,20.9%
CCn1c(SCC(=O)Nc2cc(C(F)(F)F)ccc2Cl)nc2ccccc2c1=O,27.2%,5.95%,5.8%,-6.79%
Cc1cc(NC(=O)c2ccc(-c3ccccc3)cc2)no1,-6.51%,24.9%,13.3%,36.8%
